# Laboratory results taken from ChEMBL document CHEMBL4296182, “CO-ADD screening of NIH NCI Diversity Set V”.
# For part of these data: Potency and affinity values are given separately.
# Key:
# [1] = tested on: Staphylococcus aureus; test: Antibacterial activity against Staphylococcus aureus MRSA ATCC 43300 (CO-ADD:GP_020); MIC in CAMBH media using NBS plates, by Resazurin F(560/590); format: functional; conditions: Concentration 20 uM, ASSAY_TEST Inhibition of Bacterial Growth, detection method Resazurin, Fluorescence (ex560/em590), MEDIA CAMHB, plate type 384well, CORNING #3640, time 18 hr
# [2] = tested on: Acinetobacter baumannii; test: Antibacterial activity against Acinetobacter baumannii ATCC 19606 (CO-ADD:GN_034); MIC in CAMBH media using NBS plates, by Resazurin F(560/590); format: functional; conditions: Concentration 20 uM, ASSAY_TEST Inhibition of Bacterial Growth, detection method Resazurin, Fluorescence (ex560/em590), MEDIA CAMHB, plate type 384well, CORNING #3640, time 18 hr
# [3] = tested on: Escherichia coli; test: Antibacterial activity against Escherichia coli ATCC 25922 (CO-ADD:GN_001); MIC in CAMBH media using NBS plates, by Resazurin F(560/590); format: functional; conditions: Concentration 20 uM, ASSAY_TEST Inhibition of Bacterial Growth, detection method Resazurin, Fluorescence (ex560/em590), MEDIA CAMHB, plate type 384well, CORNING #3640, time 18 hr
# [4] = tested on: Klebsiella pneumoniae; conditions: Concentration 20 uM; ASSAY_TEST Inhibition of Bacterial Growth; detection method Absorption (OD600); MEDIA CAMHB; plate type 384well; NBS; CORNING #3640; time 18 hr
# [5] = tested on: Candida albicans; conditions: 20 µM
# [6] = tested on: Cryptococcus neoformans; conditions: Concentration 20 uM; ASSAY_TEST Inhibition of Fungal Growth; detection method Resazurin; Absorption (OD600-OD570); plate type 384well; NBS; CORNING #3640
structure (smiles),measurement,setting,value
CC(=O)O.N=c1ccn2c(n1)OC1C(O)C(CO)OC12 (stereo not given),Inhibition,[1],0.21%
same,Inhibition,[2],-10.07%
same,Inhibition,[3],8.11%
same,Inhibition,[4],17.17%
same,Inhibition,[5],-0.52%
same,Inhibition,[6],-12.02%
CCN(c1ccccc1)c1nc(Cl)nc2c1cnn2C,Inhibition,[1],9.86%
same,Inhibition,[2],12.26%
same,Inhibition,[3],4.23%
same,Inhibition,[4],13.76%
same,Inhibition,[5],2.54%
same,Inhibition,[6],-8.45%
Cc1nnc(Cc2ccccc2)c2[nH]nc(C)c12,Inhibition,[1],16.17%
same,Inhibition,[2],11.32%
same,Inhibition,[3],1.75%
same,Inhibition,[4],14.15%
same,Inhibition,[5],5.79%
same,Inhibition,[6],-4.44%
S=C1N(c2ccccc2)CN(C2CCCCC2)CN1c1ccccc1,Inhibition,[1],0.84%
same,Inhibition,[2],12.71%
same,Inhibition,[3],-2.84%
same,Inhibition,[4],1.62%
same,Inhibition,[5],3.07%
same,Inhibition,[6],-5.37%
COc1ccc(C(=O)Oc2cccnc2O)cc1,Inhibition,[1],-4.34%
same,Inhibition,[2],16.28%
same,Inhibition,[3],-5.51%
same,Inhibition,[4],12.02%
same,Inhibition,[5],4.27%
same,Inhibition,[6],-4.22%
C=CCSC(CC)(CC)C(N)=O,Inhibition,[1],1.95%
same,Inhibition,[2],-2.06%
same,Inhibition,[3],-8.58%
same,Inhibition,[4],10.13%
same,Inhibition,[5],1.53%
same,Inhibition,[6],7.21%
Cc1cc2cc3n(c2nn1)N=C(Cl)CC3,Inhibition,[1],10.12%
same,Inhibition,[2],6.88%
same,Inhibition,[3],-0.69%
same,Inhibition,[4],18.79%
same,Inhibition,[5],2.37%
same,Inhibition,[6],-3.5%
CC(=O)NS(=O)(=O)c1ccc2sc(C)nc2c1,Inhibition,[1],3.75%
same,Inhibition,[2],-11.67%
same,Inhibition,[3],8.35%
same,Inhibition,[4],5.23%
same,Inhibition,[5],3.43%
same,Inhibition,[6],-4.98%
c1ccc(-n2c3ccccc3c3ccccc32)cc1,Inhibition,[1],0.65%
same,Inhibition,[2],-3.58%
same,Inhibition,[3],6.48%
same,Inhibition,[4],0.88%
same,Inhibition,[5],5.95%
same,Inhibition,[6],11.23%
O=C(O)c1cc(Cl)nnc1O,Inhibition,[1],15.87%
same,Inhibition,[2],-4.6%
same,Inhibition,[3],13.02%
same,Inhibition,[4],-7.82%
same,Inhibition,[5],-1.79%
same,Inhibition,[6],-6.94%
O=C(O)c1cccc2c1C(=O)c1cccc3snc-2c13,Inhibition,[1],11.24%
same,Inhibition,[2],8.28%
same,Inhibition,[3],-4.32%
same,Inhibition,[4],2.89%
same,Inhibition,[5],21.9%
same,Inhibition,[6],-0.5%
O=C(/C=C/c1ccccc1Cl)c1ccc(O)cc1,Inhibition,[1],3.85%
same,Inhibition,[2],0.76%
same,Inhibition,[3],-16.06%
same,Inhibition,[4],19.85%
same,Inhibition,[5],14.7%
same,Inhibition,[6],8.89%
Cc1ccc(NC(=O)Nc2nc3ccccc3s2)cc1NC(=O)Nc1nc2ccccc2s1,Inhibition,[1],-1.63%
same,Inhibition,[2],-10.02%
same,Inhibition,[3],17.87%
same,Inhibition,[4],8.92%
same,Inhibition,[5],-2.38%
same,Inhibition,[6],-1.68%
O=C1C(Br)=Cc2cccc3cccc1c23,Inhibition,[1],13.47%
same,Inhibition,[2],-14.96%
same,Inhibition,[3],6.58%
same,Inhibition,[4],7.6%
same,Inhibition,[5],32.2%
same,Inhibition,[6],12.78%
O=c1cc2oc3cc(O)c(O)cc3c(-c3ccccc3O)c-2cc1O,Inhibition,[1],-11.77%
same,Inhibition,[2],-19.46%
same,Inhibition,[3],15.45%
same,Inhibition,[4],16.39%
same,Inhibition,[5],44.4%
same,Inhibition,[6],-6.63%
Oc1ccccc1-c1nc2c3ccccc3c3ccccc3c2[nH]1,Inhibition,[1],17.7%
same,Inhibition,[2],0.13%
same,Inhibition,[3],3.46%
same,Inhibition,[4],14.09%
same,Inhibition,[5],6.21%
same,Inhibition,[6],-5.55%
Nc1ccccc1Sc1cc(Cl)nnc1Cl,Inhibition,[1],10.59%
same,Inhibition,[2],-10.6%
same,Inhibition,[3],6.4%
same,Inhibition,[4],13.76%
same,Inhibition,[5],6.84%
same,Inhibition,[6],-6.72%
O=C(Nc1nnc(C(F)(F)F)s1)c1c(F)cccc1F,Inhibition,[1],18.6%
same,Inhibition,[2],12.37%
same,Inhibition,[3],3.33%
same,Inhibition,[4],14.22%
same,Inhibition,[5],14.6%
same,Inhibition,[6],22.23%
Cn1cnc([N+](=O)[O-])c1Sc1n[nH]c(N)n1,Inhibition,[1],6.38%
same,Inhibition,[2],14.39%
same,Inhibition,[3],-1%
same,Inhibition,[4],1.75%
same,Inhibition,[5],-0.83%
same,Inhibition,[6],-4.45%
O=C(Nc1ccc(Cl)c(Cl)c1)Nc1ccccc1O,Inhibition,[1],-10.29%
same,Inhibition,[2],0.1%
same,Inhibition,[3],-13.39%
same,Inhibition,[4],5.08%
same,Inhibition,[5],3.05%
same,Inhibition,[6],15.14%
Cc1nc2ccnn2c(O)c1CCc1ccccc1,Inhibition,[1],8.7%
same,Inhibition,[2],-8.36%
same,Inhibition,[3],1.1%
same,Inhibition,[4],10.44%
same,Inhibition,[5],5.45%
same,Inhibition,[6],-6.6%
CC1=CC(C)(C)Nc2ccc(Cc3ccc4c(c3)C(C)=CC(C)(C)N4)cc21,Inhibition,[1],2.44%
same,Inhibition,[2],4.53%
same,Inhibition,[3],-20.49%
same,Inhibition,[4],-0.68%
same,Inhibition,[5],14.9%
same,Inhibition,[6],28.4%
CN(C)S(=O)(=O)Nc1ccccn1,Inhibition,[1],6.72%
same,Inhibition,[2],9.21%
same,Inhibition,[3],-0.96%
same,Inhibition,[4],17.6%
same,Inhibition,[5],5.95%
same,Inhibition,[6],-3.86%
CN(C)c1ccc(/C=C2/C=C(c3ccc4c(c3)CCCC4)OC2=O)cc1,Inhibition,[1],19.91%
same,Inhibition,[2],-7.24%
same,Inhibition,[3],16.55%
same,Inhibition,[4],6.65%
same,Inhibition,[5],4.35%
same,Inhibition,[6],1.53%
Cc1nc2ccccc2nc1N1CCCC1,Inhibition,[1],12.43%
same,Inhibition,[2],-3.73%
same,Inhibition,[3],4.2%
same,Inhibition,[4],6.96%
same,Inhibition,[5],2.02%
same,Inhibition,[6],-9.29%
